Source: PubChem (several laboratories)
GRK2 aptamer HTS = inhibitors of human GRK2 displacing RNA aptamer | 0.59% of 330,000 active | AID 488847 | inhibition of aptamer binding, % at 10 µM | bead flow cytometry, FAM-aptamer displacement from GRK2 | P25098;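 active means inhibition of aptamer binding above 40%, roughly 3 SD of noise, on plates passing a quality check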;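 further: median bead fluorescence of bound FAM aptamer so fluorescent compounds give negative values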
HDAC3 inh = human HDAC3 inhibition; inhibition, % at 8.3 µM; O15379; 0.15% of 320,000 active; recombinant HDAC3, fluorogenic peptide/trypsin coupled, fluorescence; in the data active means inhibition above about 26%, passing the limit was not always enough
Efflux pump inh = blocks antifungal efflux pumps in multiplex yeast assay; AID 485275; inhibition, % at 10 µM; 0.44% of 330,000 active; S. cerevisiae Candida pump triplex, Nile Red efflux;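 active means plate passing quality check with inhibition over a set limit, or well fluorescence over plate mean plus 4 SD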;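 further: Nile Red retained in pooled yeast measured as flow cytometry median fluorescence; higher means more Nile Red kept so more efflux inhibition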
Rtt109 HAT inh = inhibitors of Candida albicans Rtt109/Vps75 histone acetyltransferase | Q5AAJ8 | purified Rtt109/Vps75, ThioGlo CoA-SH fluorescence, 4 h | inhibition, % at 34.9 µM | 0.16% of 330,000 active | AID 540336;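 active means inhibition of at least 50% in every replicate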
Rce1 inhib = yeast Ras-converting enzyme inhibition | yeast membranes, quenched prenylated peptide cleavage fluorescence | AID 2563 | 0.27% of 290,000 active | calls only;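 active means fall in fluorescence gain of 50% or more versus controls, with final raw signal at or below 3038400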
Target sequence (Q03530 whole entry, looked up): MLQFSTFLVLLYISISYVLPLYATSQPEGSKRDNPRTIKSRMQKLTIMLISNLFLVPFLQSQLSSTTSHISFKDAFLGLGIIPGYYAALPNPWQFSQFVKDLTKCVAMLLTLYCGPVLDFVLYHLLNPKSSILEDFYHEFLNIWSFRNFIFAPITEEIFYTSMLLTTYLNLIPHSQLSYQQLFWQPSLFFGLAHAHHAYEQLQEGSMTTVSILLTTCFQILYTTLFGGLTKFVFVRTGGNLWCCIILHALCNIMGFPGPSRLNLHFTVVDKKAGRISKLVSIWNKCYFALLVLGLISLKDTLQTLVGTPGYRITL
ALR inh = inhibitors of human sulfhydryl oxidase ALR. AID 485317. P55789. inhibition, % (no concentration beside the values). purified ALR, DTT oxidation, H2O2 HRP-luminol luminescence. 3.8% of 290,000 active;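 active means mean replicate inhibition above about 79%, with every replicate also reaching it, limit read from the data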
Target sequence (P55789 whole entry, looked up): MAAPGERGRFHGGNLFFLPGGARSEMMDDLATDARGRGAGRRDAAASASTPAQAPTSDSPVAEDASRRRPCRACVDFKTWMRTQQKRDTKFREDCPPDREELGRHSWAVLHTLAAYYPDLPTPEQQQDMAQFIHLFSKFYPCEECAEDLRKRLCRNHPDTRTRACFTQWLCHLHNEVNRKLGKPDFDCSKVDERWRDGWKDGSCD
GRK2 CP1 = confirmation of human GRK2 inhibitors displacing RNA aptamer. shares compounds with GRK2 aptamer HTS. bead-bound GRK2, FAM-aptamer displacement, flow cytometry. aptamer displacement, % at 10 µM. 4% of 2,000 active. AID 504451;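 active means aptamer displacement above 40%, near three times the noise of non-fluorescent compounds, on plates passing quality checks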;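 further: negative values mostly reflect intrinsic compound fluorescence rather than true enhancement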
Aptamer quench SP = counter-screen for GRK2 aptamer inhibitors: fluorescent aptamer quenchers; Carboxyfluorescein RNA aptamer on beads, flow cytometry quenching; active compounds read low; shares compounds with GRK2 aptamer HTS; 2,000 tested, under 10 active; fluorescence response (% of DMSO), % at 10 µM;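 active means compounds that quench the bead-bound fluorescent RNA probe, cutting fluorescence to under half of the solvent control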;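 further: counterscreen run without GRK2 so only probe quenching by compound is measured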
GRK2 CP2 = confirmation of human GRK2 inhibitors binding RNA aptamer site; inhibition of aptamer binding, % at 10 µM; shares compounds with GRK2 aptamer HTS; 360 tested, under 10 active; bead-bound GRK2, FAM-aptamer displacement, flow cytometry;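 active means inhibition of aptamer binding above 40%, about triple the noise seen with nonglowing compounds, on plates passing quality control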;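 further: negative values mostly come from compounds that fluoresce themselves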
FAM quench SP = quenches fluorescent RNA aptamer, GRK2 hit artifact; shares compounds with GRK2 aptamer HTS; 360 tested, under 10 active; fluorescence response vs DMSO, % at 10 µM; carboxyfluorescein RNA aptamer beads, flow cytometry quenching; active compounds read low;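 active means response vs DMSO under 50%, meaning signal dropped by over half, treated as fluorescence quencher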;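 further: labelled aptamer on streptavidin beads without GRK2 as a quench counter-screen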
Each line names hits and unclear results; the compound was inactive in the other large screens (follow-up assays come after a bar, where shown). This is a sample that favours compounds with a hit; in the whole collection about 4.5% have one here.

COc1ccc(-c2nc3cc(C)ccn3c2NCC2CCCO2)cc1OC (centres undefined)	none
CC(C)Cc1nnc(NC(=O)CCS(=O)(=O)c2ccc(Cl)cc2)s1	none | GRK2 CP1 inactive | Aptamer quench SP inactive
O=C(CNC(=O)C1COc2ccccc2O1)Nc1ccc(F)c(F)c1 (centres undefined)	none (no result: Rce1 inhib)
Cc1ccc(-c2cccc(C3CC=CC4C3C(=O)N(Cc3ccccc3)C4c3ccc4ccccc4c3)c2)cc1 (centres undefined)	none (no result: ALR inh)
COc1ccc(NC(=O)Cc2ccc(Cl)cc2)cc1NC(=O)c1ccco1	GRK2 aptamer HTS 70 | GRK2 CP1 inactive | Aptamer quench SP inactive
CCC(C)c1ccc(NC(=S)N2CCN(C(=O)C3CCCO3)CC2)cc1 (centres undefined)	GRK2 aptamer HTS 74 | GRK2 CP2 inactive | FAM quench SP inactive
CCc1ccc2c(CC(=O)NNC(=O)c3ccncc3)coc2c1	none (no result: Rce1 inhib)
COc1cccc(OC)c1C(=O)Nc1ccc(C)cc1C(=O)c1ccccc1	none
Cc1ccc(-c2csc(NC(=O)c3ccc(F)cc3)c2C(=O)O)cc1	none
O=C(Cc1ccccc1)Nn1cnc2ccccc21	GRK2 aptamer HTS 55 | GRK2 CP1 inactive | Aptamer quench SP inactive
COc1ccc(NC(=O)CSc2nc3c([nH]c4ccccc43)c(=O)n2C)c(OC)c1	GRK2 aptamer HTS 97 | GRK2 CP2 inactive | FAM quench SP inactive
Cc1ccc(-c2nn(-c3ccccc3)cc2/C=C/C(=O)OCC(=O)NC2CC2)o1	GRK2 aptamer HTS 78 | GRK2 CP1 inactive | Aptamer quench SP inactive
COc1ccc(Cl)cc1NC(=O)COC(=O)c1c(-c2ccccc2)noc1C	none (no result: Rce1 inhib)
COC(=O)c1c(-c2c(Cl)cccc2Cl)noc1NC(=O)NN1CCCCC1	none
Cc1cc(-c2ccc(Cl)cc2)n2nc(C)cc2n1	GRK2 aptamer HTS 45 | GRK2 CP1 inactive | Aptamer quench SP inactive
CN(CC(=O)Nc1ccc(F)c(F)c1F)C(=O)C1CCCC1	none (no result: HDAC3 inh, Rce1 inhib, ALR inh)
Cc1cccc(C(=O)Nc2ccc(NC(=O)CN3CCOCC3)cc2)c1	none (no result: ALR inh)
CN1CCCC(CC2Oc3ccccc3Sc3ccccc32)C1 (centres undefined)	GRK2 aptamer HTS 44 | GRK2 CP2 inactive | FAM quench SP inactive
O=C(O)CCC(=O)N1CCCC1	none (no result: HDAC3 inh)
O=C(NN1CCOCC1)c1ccc(Br)s1	GRK2 aptamer HTS 69 | GRK2 CP1 inactive | Aptamer quench SP inactive
Cc1cc(C(=O)N2CCc3ccccc32)c2cc(F)ccc2n1	GRK2 aptamer HTS 76 | GRK2 CP1 inactive | Aptamer quench SP inactive
O=C(C1CCCN(S(=O)(=O)c2cccc3nsnc23)C1)N1CC=C(c2ccccc2)CC1 (centres undefined)	none (no result: Rtt109 HAT inh, Rce1 inhib) | GRK2 CP1 inactive | Aptamer quench SP inactive
O=C(O)CC(CC(=O)Nc1nncs1)c1ccccc1 (centres undefined)	GRK2 aptamer HTS 49 | GRK2 CP1 inactive | Aptamer quench SP inactive
Nc1nn(-c2ccccc2)c2ccc([N+](=O)[O-])cc12	GRK2 aptamer HTS 75, ALR inh inconclusive | GRK2 CP1 inactive | Aptamer quench SP inactive
Cc1ccc(S(=O)(=O)Nc2cc(Cl)c(O)c3ncccc23)cc1	GRK2 aptamer HTS 55, Rtt109 HAT inh inconclusive | GRK2 CP2 inactive | FAM quench SP inactive
CCOc1ccc(C(Nc2ccc(C)cc2)P2(=O)OCCCO2)cc1 (centres undefined)	ALR inh inconclusive
